{
  "source": "PubChem BioAssay (NCATS)",
  "note": "Values joined by “and” are separate entries in the source; they are usually repeats but may differ in a detail not shown here. Equal entries are not always repeated. Results filed as inconclusive are left out. Unmarked numbers belong to inactive results. Active and inactive are the calls of the source. The call rests on the fitted dose curve; in most records, active means well fitted cell-killing curve with a large enough effect; inconclusive means small, poorly fitted or top-dose-only effect; inactive means flat fitted curve, though single readings scatter. Potency means the concentration at half of the fitted maximal effect.",
  "data": [
    {"assay": "Cellular viability qHTS for adrenocortical cancer (ACC) cell line NCI-H295R (AID 1963990); further: nearly all actives have a fitted effect of over 60% in size;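 on activity change, negative = viability loss: 0% = DMSO only wells and -100% = full killing with cytotoxic reference compound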", "conditions": "CellTiter-Glo ATP luminescence, 48 h; series mostly up to 46.1 µM; activity change, negative = viability loss: at the top concentration", "outline": "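Luminescent ATP read-out (CellTiter-Glo, 20 min RT) after 48 h drug exposure of NCI-H295R cells; a titration up to 46 uM final. Data normalized to doxorubicin (100% inhibition) and DMSO (0%); 4-parameter fit gives IC50, max response.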", "values": [
      {"smiles": "FC(F)c1nc2ccccc2n1-c1nc(N2CCOCC2)nc(N2CCOCC2)n1", "Potency": "0.562 µM (active)"},
      {"smiles": "OCCNC1CCCc2c1[nH]c1ccc(-c3ccccc3)cc21", "note": "(centres undefined)", "Potency": "7.08 µM (active)"},
      {"smiles": "Cc1ccc(C(=O)Nc2ccc(CN3CCN(C)CC3)c(C(F)(F)F)c2)cc1C#Cc1cnc2cccnn12", "Potency": "4.47 µM (active)"},
      {"smiles": "CNC(=O)c1c(-c2ccc(F)cc2)oc2cc(N(CCO)S(C)(=O)=O)c(C3CC3)cc12", "activity change, negative = viability loss": "-27.9%"},
      {"smiles": "NC1(c2ccc(-c3nc4ccn5c(=O)[nH]nc5c4cc3-c3ccccc3)cc2)CCC1", "Potency": "10.3 µM (active) and 7.94 µM (active)"},
      {"smiles": "CN(C)CCOC(c1ccccc1)c1ccccc1", "Potency": "inactive"},
      {"smiles": "c1nc2nc(Nc3ccc(N4CCOCC4)cc3)nc(NC3CCCCC3)c2[nH]1", "Potency": "2.82 µM (active)"},
      {"smiles": "CN1CCN(c2cc(C(=O)Nc3ccc4c(c3)-c3c(c(C(N)=O)nn3-c3ccc(F)cc3)CC4)c(Cl)cn2)CC1", "Potency": "25.1 µM (active)"},
      {"smiles": "Cn1c(=O)c2c(ncn2CC(O)CO)n(C)c1=O", "note": "(centres undefined)", "Potency": "inactive"},
      {"smiles": "Cc1nc(N)sc1-c1ccnc(Nc2ccc(N3CCOCC3)cc2)n1", "activity change, negative = viability loss": "-14.6%"},
      {"smiles": "CC(Oc1ccc(O)cc1)(P(=O)(O)O)P(=O)(O)O", "activity change, negative = viability loss": "-0.706%"},
      {"smiles": "Cc1cn[nH]c1", "Potency": "inactive"},
      {"smiles": "C[C@]12C=CC(=O)C=C1CC[C@@H]1[C@@H]2C(=O)C[C@@]2(C)[C@H]1CC[C@]2(O)C(=O)CO", "Potency": "inactive"},
      {"smiles": "c1cnc2cc3c(cc2n1)C1CNCC3C1", "Potency": "inactive"},
      {"smiles": "CCCCCCCCCC(=O)N[C@@H](Cc1c[nH]c2ccccc12)C(=O)N[C@H](CC(N)=O)C(=O)N[C@@H](CC(=O)O)C(=O)N[C@@H]1C(=O)NCC(=O)N[C@@H](CCCN)C(=O)N[C@@H](CC(=O)O)C(=O)N[C@H](C)C(=O)N[C@@H](CC(=O)O)C(=O)NCC(=O)N[C@H](CO)C(=O)N[C@@H]([C@@H](C)CC(=O)O)C(=O)N[C@@H](CC(=O)c2ccccc2N)C(=O)O[C@@H]1C", "activity change, negative = viability loss": "4.66% [at 20 µM]"},
      {"smiles": "c1ccc(CNc2nc(NCc3ccccc3)c3ccccc3n2)cc1", "Potency": "7.08 µM (active)"},
      {"smiles": "Cn1cnc2c1c(=O)[nH]c(=O)n2C", "activity change, negative = viability loss": "-8.57%"},
      {"smiles": "OC(c1cc(C(F)(F)F)nc2c(C(F)(F)F)cccc12)C1CCCCN1", "note": "(centres undefined)", "Potency": "25.1 µM (active)"},
      {"smiles": "COc1cc2c(Nc3ccc(NC(=O)c4ccccc4)cc3)ncnc2cc1OCCCN1CCOCC1", "Potency": "15.8 µM (active)"},
      {"smiles": "O[C@@H](CNC[C@H](O)[C@H]1CCc2cc(F)ccc2O1)[C@@H]1CCc2cc(F)ccc2O1", "Potency": "18.4 µM (active)"},
      {"smiles": "CNC(=O)c1cc(Oc2ccc(NC(=O)Nc3ccc(Cl)c(C(F)(F)F)c3)cc2)ccn1", "Potency": "11.2 µM (active) and 10.3 µM (active)"},
      {"smiles": "CC(C)c1cc(C(=O)N2Cc3ccc(CN4CCN(C)CC4)cc3C2)c(O)cc1O", "Potency": "0.631 µM (active)"},
      {"smiles": "CNCCCC12CCC(c3ccccc31)c1ccccc12", "Potency": "23.1 µM (active) and 25.1 µM (active)"},
      {"smiles": "COc1ccc(-c2cc3c(C)nc(N)nc3n(C3CCC(OCCO)CC3)c2=O)cn1", "note": "(centres undefined)", "Potency": "0.501 µM (active)"}
    ]}
  ]
}
